54 compounds from PubChem BioAssay AID602141 (Sanford-Burnham Center for Chemical Genomics, 2011) can be followed below.

About 1,300 (0.36%) of roughly 360,000 compounds were called active.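 Rule for the calls: active = corrected activity change at or below -50% at 5 µM; inactive = the rest.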 Shown is part of a subset that was picked to be rich in actives.

The test in a line: cytotoxicity in KKLEB CF airway cells, primary screen, cytotoxicity control for CF NF-kB inhibitor project, cell-based, uHTS, fluorescence assay plates (AID 602141). The settings on record: KKLEB CF airway cells viability, ATPlite luminescence, overnight; at 5 µM; active compounds read low; cells stimulated with P. aeruginosa culture filtrate. Background: In ATP-based viability assays light output follows the ATP content of the culture.
With `COc1ccc(NS(=O)(=O)c2ccc(N3CCOCC3)c(NC(=O)/C=C/C(=O)O)c2)cc1`, the activity change (cytotoxicity) was 17.8% (inactive).

For the compound `Cc1ccc2nc(-c3ccc(Br)cc3)cn2c1`, the activity change (cytotoxicity) was -30% (inactive).

Turning to `COC(=O)c1ccccc1NC(=O)c1cncc(Br)c1`, the activity change (cytotoxicity) was 16% (inactive). In the case of `CCn1cc(NC(=O)Nc2ccc(OC)c(OC)c2)c(C(N)=O)n1` it was -3.5% (inactive); in that of `CC(C)NC(=O)C1(C)CCCCCN1C(=O)c1ccc(-c2ccccc2)cc1` (centres undefined), -2% (inactive). In the case of `O=C(Nc1ccc(Br)cc1)c1cc(S(=O)(=O)Nc2ccccn2)ccc1Cl` it was -6.3% (inactive); in that of `COc1cc(NC(=O)c2ccccc2NS(=O)(=O)c2ccc(Cl)s2)cc(OC)c1`, -57.2% (active).

For `COc1cccc(NC(=S)N(Cc2ccc(C)cc2)Cc2ccccn2)c1`, the activity change (cytotoxicity) is 2.6% (inactive). To `CCN(CC(=O)Nc1ccccc1C(F)(F)F)C(=O)C1CCN(C(=O)Nc2ccccc2)CC1` belongs -2.1% (inactive); to `COc1ccc(NC(=O)Cn2c(-c3ccc(OC)cc3)cn(-c3ccc(C)cc3)c2=O)cc1`, 12.5% (inactive); to `CN(C)c1ccc(C(=S)N2CCN(C(=S)Nc3ccc(Cl)cc3)CC2)cc1`, 5.1% (inactive). `O=C(O)Cc1ccc(NCc2ccccc2Cl)cc1`: the activity change (cytotoxicity) was 7.8% (inactive). Turning to `O=C(O)CSCC(=O)Nc1ccc(C(F)(F)F)cc1`, the activity change (cytotoxicity) is -4% (inactive). In the case of `O=C1CN(C(=O)c2ccccc2F)C(c2ccc(F)cc2)c2cc(F)ccc2N1` (centres undefined) it was 11.6% (inactive). In the case of `COc1cc(NC(=O)c2[nH]cnc2C(N)=O)cc(C(=O)Nc2cccc(C(F)(F)F)c2)c1` it was -61.7% (active); in that of `COc1ccc(NC(=O)COC(=O)C2COc3ccccc3O2)cc1` (centres undefined), 12.9% (inactive); in that of `Cc1c2cn[nH]c(=O)c2c(C)n1Cc1ccc(F)cc1`, -2.2% (inactive). For `O=C(Nc1ccc(S(=O)(=O)N2CCCCCC2)cc1)c1c(F)cccc1F`, the activity change (cytotoxicity) was 5.1% (inactive). In the case of `O=C(NCC(=O)N1CCN(c2ccccc2F)CC1)c1cccs1` it was 10.7% (inactive); in that of `O=C(CNC(=O)c1cc(S(=O)(=O)N2CCOCC2)ccc1N1CCCC1)Nc1ccc(F)c(F)c1`, 8% (inactive); in that of `CCN1CCC(O)(/C=C/c2ccc(C)cc2)C(C(=O)/C=C/c2ccc(C)cc2)C1` (centres undefined), -73.7% (active). To `Cc1ccnc(SCC(=O)Nc2cccc(S(=O)(=O)N3CCOCC3)c2)n1` belongs 7.3% (inactive). In the case of `COc1ccc(C(CCN(Cc2ccc(OC)c(OC)c2)C(=O)CCl)c2ccccc2)cc1` (centres undefined) it was -76.9% (active). For `CCOC(=O)C1CCCN(C(=O)C2CCN(c3nnc(-n4cccc4)s3)CC2)C1` (centres undefined), the activity change (cytotoxicity) is -8.3% (inactive). In the case of `O=C1/C(=C\c2ccc([N+](=O)[O-])cc2)CS(=O)(=O)C/C1=C/c1ccc([N+](=O)[O-])cc1`, the activity change (cytotoxicity) was -101% (active). In the case of `Cc1ccc(C=O)c([B-](F)(F)F)c1` it was 7.5% (inactive). To `CCOC(=O)c1c(C)[nH]c(C)c1C(=O)CSc1nc(N)cc(N)n1` belongs 13.1% (inactive); to `COc1ccc(C(=O)CCC(=O)Nc2cccnc2)c(OC)c1`, -8.9% (inactive). To `COc1cc(NS(=O)(=O)c2ccc(NC(=S)NC(=O)c3ccc(Br)cc3)cc2)ncn1` belongs 1% (inactive). Consider `Oc1ccc(Br)cc1/C=N/Nc1ccccn1`, for which the activity change (cytotoxicity) is -94.7% (active).

Consider `CCNC(=O)CC1C(=O)N(c2ccc(F)cc2)C(=O)N1CCc1sccc1C` (centres undefined), for which the activity change (cytotoxicity) was 15.4% (inactive). To `CC(C)CCOc1ccc(C(=O)C[N+]2(C)CCOCC2)cc1` belongs 1.8% (inactive). In the case of `N#CCCN(C(=O)Nc1ccc(Cl)c(Cl)c1)C1CCCCC1` it was 11.3% (inactive). To `Cc1csc(NC(=O)CSc2nc(=O)cc(N)n2-c2ccc(F)cc2)n1` belongs -0.9% (inactive); to `CCOc1ccc(NC(=O)CSc2nc3ccccc3c(=O)n2Cc2cccs2)cc1`, -54.6% (active); to `CC(=O)Nc1ccc(NC(=O)CC2CCCC2)cc1`, 6.6% (inactive).

For the compound `NC(c1csc(NC(=O)Nc2cccc(C(F)(F)F)c2)n1)C1CCCCC1` (centres undefined), the activity change (cytotoxicity) was -57.8% (active).

`COc1ccc(C(C(=O)NC2CCCCC2)N(C(=O)CCl)c2ccccc2Cl)cc1` (centres undefined): the activity change (cytotoxicity) is 4.1% (inactive). In the case of `CN(CC(=O)Nc1ccc(S(=O)(=O)N2CCCC2)cc1)Cc1ccc(Cl)c(Cl)c1` it was -2.3% (inactive); in that of `CCOc1ccc(C(=O)NC(C(=O)NCc2ccccn2)C(C)C)cc1` (centres undefined), -1.5% (inactive). To `CC(=O)c1ccc(-c2cnc3c(NC=O)cc(-c4cccc(NS(C)(=O)=O)c4)cn23)cc1` belongs -51.7% (active); to `O=C(CSc1nc2nccnc2c(=O)n1Cc1cccs1)Nc1ccccc1F`, -10.3% (inactive); to `CCOc1ccc(NC(=S)NC(=O)/C=C/c2ccc(OC)cc2)c([N+](=O)[O-])c1`, -50.2% (active).

On to `Cc1c(NC(=O)CN(C)CC(=O)Nc2ccc(F)c(F)c2F)c(=O)n(-c2ccccc2)n1C`, for which the activity change (cytotoxicity) was 5.4% (inactive). As to `Cc1ccc(-c2cn3cc(C)ccc3n2)cc1`, the activity change (cytotoxicity) is -61.7% (active). In the case of `CCCCC(=O)Nc1c2c(nn1-c1ccc([N+](=O)[O-])cc1)CS(=O)(=O)C2` it was -15.2% (inactive); in that of `S=c1[nH]cc(-c2ccc(Cl)cc2)n1-c1ccccc1`, 6.2% (inactive); in that of `CC1=CCC2C(=O)N(c3cccc(C(=O)NC(C)c4ccccc4)c3)C(=O)C2C1` (centres undefined), -1.1% (inactive). To `COc1ccc(CNc2c(CO)cnc3c2cnn3C)cc1` belongs -62.1% (active); to `O=C(/C(=C/c1cccc(Cl)c1)c1nc2ccccc2[nH]1)c1ccccc1`, -62.2% (active).

In the case of `CC(=O)c1cccc(-c2cnc3c(NC=O)cc(-c4ccc(N(C)C)cc4)cn23)c1`, the activity change (cytotoxicity) is -27.1% (inactive). In the case of `O=C(NCCSc1ncc(-c2ccccc2)[nH]1)c1ccco1` it was 0.1% (inactive). To `CC(C)Nc1nc(NCCOc2ccccc2Cl)c2sccc2n1` belongs -5.6% (inactive); to `c1ccc2c(c1)OCC(c1nn3cnnc3s1)O2` (centres undefined), 0.1% (inactive).
